Assay outcomes as filed in PubChem BioAssay.
Shown are actives, neighbours in structure and some others; about 14% of the full set was active somewhere.
CRE Fsk mod = modulators of forskolin-stimulated CRE signaling in CHO cells; CHO CRE-bla reporter (cAMP response element driving beta-lactamase), forskolin EC10, beta-lactamase ratio; Potency, µM (titrated, usually from 38.2 µM), inactives show at the highest dose activity change, negative = inhibition, actives largely listed as activators; 2.5% of 71,000 active; active = well fitted activation curve with a large enough effect in the signal ratio, with a control signal flat, not every such curve was filed as active; inconclusive = small, poorly fitted or top-dose-only effect, or effect the other way, or a change in a side signal; the % refers to the signal ratio; note: potency is the fitted concentration of half-maximal effect; % of control where 0% means no effect
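The 460nm/530nm emission ratio after CCF4 loading defined %Activity, from which AC50 values were obtained. CRE-bla CHO cells received compound dilution series together with an EC10 level of NKH 477 for 3 hours at 37 degrees Celsius.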
A350 fluor = compounds fluorescent in Alexa 350 spectral region; Compound autofluorescence, 340/450 nm, Alexa 350 dye-equivalents; hits give high values; max dye-equivalent concentration, M; 11% of 59,000 active; AID 590; in the data active = max dye-equivalent concentration above about 10 nM; inconclusive = mostly about 1.1 nM to 9.6 nM
AID923 = qHTS Assay for Allosteric/Competitive Inhibitors of Caspase-1: Spectroscopic Profiling in AFC Spectral Region; compound fluorescence, AFC spectral region (405/520 nm); 1.1% of 75,000 active; Potency, µM (top dose mostly 57.5 µM), for inactives: at the top dose fluorescence increase, usual class: activators; note: potency is the fitted concentration of half-maximal effect; 0% is about no effect
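Compound autofluorescence profiled at 405 nm ex/520 nm em during kinetic caspase 1 run (50 nM enzyme, 5 uM Ac-WEHD-AFC, HEPES pH 7.5, 10 mM DTT). Titration up to 57 uM; baseline from regression intercept, normalized to AFC standard curve.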
HADH2 inh = inhibitors of human HADH2 dehydrogenase | recombinant HADH2, NADH fluorescence, beta-hydroxybutyryl-CoA | Potency, µM (highest dose often 57.1 µM), for inactives: top-dose activity change, negative = inhibition, usual class: inhibitors | 3.4% of 73,000 active | AID 886; note: potency is the fitted concentration of half-maximal effect; % is set by controls: 0 for no effect and ±100 for the full control effect; nearly all actives have a fitted effect of over 60% in size
Target sequence (Q99714 whole entry, looked up, one chain of several): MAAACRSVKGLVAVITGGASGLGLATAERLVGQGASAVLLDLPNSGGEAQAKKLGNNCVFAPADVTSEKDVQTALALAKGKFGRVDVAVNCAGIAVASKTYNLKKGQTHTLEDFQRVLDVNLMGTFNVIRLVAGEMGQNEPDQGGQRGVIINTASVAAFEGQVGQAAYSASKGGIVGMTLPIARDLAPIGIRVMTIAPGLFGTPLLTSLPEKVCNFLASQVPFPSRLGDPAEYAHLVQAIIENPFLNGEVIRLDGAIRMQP
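Activity measured as NADH fluorescence gain (360/450 nm), taken as the change between first and last reads of a 4-min kinetic run. Conditions: pH 9.0 Tris buffer, 20 nM E. coli-expressed His-tagged enzyme, 1 mM NAD+, 90 uM beta-hydroxybutyryl-CoA; 15-min compound preincubation.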
4MU fluor = compounds fluorescent in 4-MU spectral region; compound autofluorescence, 340/450 nm, 4-MU equivalents; hits give high values; max dye-equivalent concentration, M; 11% of 59,000 active; AID 589; in the data active = max dye-equivalent concentration above about 10 nM; inconclusive = mostly about 1.1 nM to 9.6 nM
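Intrinsic fluorescence at 340/450 nm (ex/em) was read after 15 min at room temperature in pH 8.0, 100 mM Tris. Each compound concentration expressed as 4-MU-equivalent concentration from a six-point 4-MU standard series on each plate.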
HSD17B inhib = inhibitors of human HSD17B10 dehydrogenase; recombinant HSD17B10, NADH fluorescence kinetic; Q99714; 7.6% of 75,000 active; Potency, µM (titrated, usually from 57.1 µM), for inactives: at the highest dose activity change, negative = inhibition, hits mostly inhibitors;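 note: the protocol describes HADH2 (HSD17B10) and not the HSD17B4 of the title; potency is the fitted concentration of half-maximal effect; % is set by controls: 0 for no effect and ±100 for the full control effect; nearly all actives have a fitted effect of over 70% in size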
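20 nM HADH2, pH 9.0 Tris/Tween; cpd preinc 15 min RT; start w/ 1 mM NAD+ + 90 uM b-hydroxybutyryl-CoA; kinetic fluor ex360/em450 q30s x 4 min; delta last-first.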
The depositor's hits bear a star; [ ] = dose if it differs, or a comment. Unless noted, calls come from the whole dose curve; as a rule, active = well fitted curve in the direction sought with a large enough effect; inconclusive = small, poorly fitted or top-dose-only effect, or another doubt; inactive = no such curve, though single readings can be large; an effect the other way counts as inactive or inconclusive.

How did O[C@@H](c1cc([C@@]23C[C@H]4CC[C@@H]2C[C@H](C4)C3)nc2c(Cl)cc(Cl)cc12)[C@@H]1CCCCN1 do in these assays?
CRE Fsk mod: -5%[7.6 µM]; A350 fluor: inactive; AID923: -5%[11.5 µM]; HADH2 inh: 11%[11.4 µM]; 4MU fluor: inactive; HSD17B inhib: 9%[11.4 µM]

What do the screens show for `O=P(O)(c1ccc(Cl)cc1)c1ccc(Cl)cc1`?
CRE Fsk mod: -7%; AID923: 1%; HADH2 inh: 0%; HSD17B inhib: -4%

Results for Cc1cnc(C(=O)Nc2ccccc2-n2cccc2)cn1 ?
CRE Fsk mod: 25%; A350 fluor: 1.1e-08M*; AID923: -2%; HADH2 inh: -4%; 4MU fluor: inconclusive; HSD17B inhib: 7%

How did O=C(c1coc(=O)c(Br)c1)N1CCCc2ccccc21 do in these assays?
A350 fluor: 3.6e-07M*; 4MU fluor: 3.3e-07M*

How did O=C(CSc1nc(-c2ccccc2)cs1)Nc1nccs1 do in these assays?
CRE Fsk mod: 13%; A350 fluor: inactive; AID923: 0%; HADH2 inh: -3%; 4MU fluor: inactive; HSD17B inhib: -2%

Results for Cc1cc(C)n2nc(SCC(=O)N(C)c3ccccc3)nc2n1 ?
CRE Fsk mod: 27%; A350 fluor: inactive; AID923: 1%; HADH2 inh: -9%; 4MU fluor: inactive; HSD17B inhib: 12%

Results for O=C(Nc1cccc(NC(=O)c2ccco2)c1)c1ccc2c(c1)OCO2 ?
CRE Fsk mod: 0%; A350 fluor: 9.3e-08M*; AID923: 5%; HADH2 inh: 5%; 4MU fluor: 8.9e-08M*; HSD17B inhib: inconclusive

What do the screens show for `Cc1ccc(NC(=O)CSCC(N)=O)cc1C`?
CRE Fsk mod: inconclusive; A350 fluor: 5.2e-07M*; AID923: 20%; HADH2 inh: 1%; 4MU fluor: 5.8e-07M*; HSD17B inhib: 25µM*

Results for CN(Cc1ccccc1)Cc1nc2c([nH]1)c(=O)n(C)c(=O)n2C ?
CRE Fsk mod: 13%; A350 fluor: inactive; AID923: 0%; HADH2 inh: 9%; 4MU fluor: inactive; HSD17B inhib: 17%

Results for CC(=O)Nc1ccc(C(=O)Nc2ccc3c(c2)OCO3)cc1 ?
CRE Fsk mod: inconclusive; A350 fluor: inactive; AID923: 1%; HADH2 inh: 3%; 4MU fluor: inactive; HSD17B inhib: -9%

How did CCOC(=O)c1ccc(Oc2c(C)oc3c(CN4CCN(C)CC4)c(O)ccc3c2=O)cc1 do in these assays?
CRE Fsk mod: 0%; A350 fluor: 2.7e-06M*; AID923: 8%; HADH2 inh: 20%; 4MU fluor: 1.8e-06M*; HSD17B inhib: 32µM*

How did CO[C@H]1COC(=O)[C@@H](CCSC)NC(=O)C/C=C\[C@@H](C)COC(=O)[C@@H](OCc2ccccc2)/C=C\[C@@H]1C do in these assays?
AID923: 0%[11.5 µM]; HADH2 inh: 11%[11.4 µM]; HSD17B inhib: 0%[11.4 µM]

How did COC(=O)CNC(=O)[C@@]1(C)C=C[C@@H](Cc2ccccc2)N1C(=O)OC do in these assays?
CRE Fsk mod: -11%; AID923: 0%; HADH2 inh: 7%; HSD17B inhib: 2%

What do the screens show for `O=C(CN1C(=O)COc2ccccc21)NCCCN1CCc2ccccc2C1`?
CRE Fsk mod: inconclusive; A350 fluor: 1.5e-08M*; AID923: 0%; HADH2 inh: 17%; 4MU fluor: 1.6e-08M*; HSD17B inhib: -22%

Results for COc1ccc(S(=O)(=O)N2CCN(c3ccccn3)CC2)cc1OC ?
CRE Fsk mod: 8%; A350 fluor: inactive; AID923: -4%; HADH2 inh: -1%; 4MU fluor: inactive; HSD17B inhib: 25µM*

How did Cc1cc(-c2ccccc2)n2ncc(C#N)c2n1 do in these assays?
CRE Fsk mod: inconclusive; AID923: 5%; HADH2 inh: inconclusive; HSD17B inhib: 25µM*
